Our source for the outcome and AC50 values is PubChem BioAssay (EPA / NIEHS).

Inconclusive results are not listed. Active and inactive are the calls of the source. The calls were made as follows: active = hit-call score of the fitted dose curve at least 0.9, where 1 is the maximum; inconclusive = response in the unintended direction; inactive = score below 0.9.

Chain of human RAR-related Orphan Receptor beta (RORb), RORB (gene 6096) (Q92753 whole entry, looked up, the tested form may be a part): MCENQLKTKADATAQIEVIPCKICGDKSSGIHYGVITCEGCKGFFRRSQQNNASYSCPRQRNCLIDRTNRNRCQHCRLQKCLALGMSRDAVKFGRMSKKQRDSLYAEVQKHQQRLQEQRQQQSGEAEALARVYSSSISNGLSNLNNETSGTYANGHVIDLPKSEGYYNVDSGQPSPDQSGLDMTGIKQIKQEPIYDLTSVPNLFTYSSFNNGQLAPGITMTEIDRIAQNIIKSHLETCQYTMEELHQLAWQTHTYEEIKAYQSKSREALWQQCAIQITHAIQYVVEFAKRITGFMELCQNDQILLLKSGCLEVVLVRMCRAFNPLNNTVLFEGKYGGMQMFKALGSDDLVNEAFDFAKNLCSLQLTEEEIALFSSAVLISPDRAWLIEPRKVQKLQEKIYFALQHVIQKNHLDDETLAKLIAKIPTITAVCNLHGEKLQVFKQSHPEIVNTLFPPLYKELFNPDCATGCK
Chain of human Retinoic Acid Receptor gamma (RARg), RARG (gene 5916) (P13631 whole entry, looked up, the tested form may be a part): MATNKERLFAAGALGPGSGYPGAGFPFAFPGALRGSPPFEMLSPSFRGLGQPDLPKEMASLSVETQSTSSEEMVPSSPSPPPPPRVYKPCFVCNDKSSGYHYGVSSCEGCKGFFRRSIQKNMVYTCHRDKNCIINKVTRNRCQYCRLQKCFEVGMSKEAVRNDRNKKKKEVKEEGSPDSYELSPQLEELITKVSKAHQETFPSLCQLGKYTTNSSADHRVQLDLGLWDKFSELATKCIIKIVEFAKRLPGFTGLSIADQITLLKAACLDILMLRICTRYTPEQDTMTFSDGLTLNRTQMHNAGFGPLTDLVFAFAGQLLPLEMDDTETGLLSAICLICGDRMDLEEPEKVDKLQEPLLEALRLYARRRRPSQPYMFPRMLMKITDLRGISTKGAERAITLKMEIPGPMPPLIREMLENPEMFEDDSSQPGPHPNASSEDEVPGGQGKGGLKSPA

The first test addresses human Retinoic Acid Receptor gamma (RARg), RARG (gene 5916) (UniProt P13631). In words: ATG_RARg_TRANS: Attagene TRANS-FACTORIAL HepG2 Assay for human Retinoic Acid Receptor gamma (RARg) (AID 2283009).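 As to AC50: AC50 is for reporter induction above DMSO meaning RARg activation.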 The gist of the method: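 HepG2 cells transiently transfected with multiplexed reporter units expressing chimeric RARg-GAL4 and GAL4-UAS-driven reporters; 24 h compound exposure. Reporter mRNA quantified by RT-PCR with fluorescent labelling and capillary electrophoresis; gain-of-signal fitted relative to DMSO baseline.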
Take `Cc1ccccc1CO[C@@H]1C[C@@]2(C(C)C)CC[C@]1(C)O2`: the compound was called inactive.

Consider `ClC1=C(Cl)[C@]2(Cl)[C@@H]3[C@@H]4C[C@@H]([C@H]5O[C@@H]45)[C@@H]3[C@@]1(Cl)C2(Cl)Cl`, for which the AC50 – broadly, the midpoint of the concentration-response curve, whichever way the signal moves – is 2.12 µM (active).

As for `c1cc2ccc3cccc4ccc(c1)c2c34`, the compound was called inactive.

`CCC(=O)O[C@H]1CC[C@H]2[C@@H]3CCC4=CC(=O)CC[C@]4(C)[C@H]3CC[C@]12C`: the call was inactive.

`C[C@]12CCC(=O)C=C1CC[C@@H]1[C@@H]2CC[C@@]2(C)[C@H]1CC[C@]2(C)O`: the outcome was inactive.

On to `N#Cc1ccc(N(CC(N)=O)CC(F)(F)F)cc1C(F)(F)F`, for which the outcome was inactive.

For the compound `CCCN(CCC)N=O`, the compound was called inactive.

Regarding `C[C@]12CCC(=O)C=C1CC[C@@H]1[C@@H]2CC[C@]2(C)C(=O)CC[C@@H]12`, the outcome was inactive.

With `CO/C=C(/C(=O)OC)c1ccccc1COc1cccc(C(F)(F)F)n1`, the outcome was inactive.

On to `ClC1=C(Cl)[C@]2(Cl)[C@@H]3[C@@H](Cl)[C@H]4O[C@H]4[C@@H]3C1(Cl)C2(Cl)Cl`, for which the outcome was inactive.

With `C=CC(N)=O`, the call was inactive.

As to `Cc1cccc([N+](=O)[O-])c1`, the compound was called inactive.

As for `CC1=C2C[C@H]3[C@@H](CC=C4C[C@@H](O)CC[C@@]43C)[C@@H]2CC[C@]12O[C@@H]1C[C@H](C)CN[C@H]1[C@H]2C`, the call was inactive.

For the compound `CCOC(=O)C(O)(c1ccc(Cl)cc1)c1ccc(Cl)cc1`, the call was inactive.

Turning to `CC(C)(O)C(=O)Nc1ccc([N+](=O)[O-])c(C(F)(F)F)c1`, the result was inactive.

`Nc1ccc(-c2ccc(N)cc2)cc1`: the result was inactive.

In another test the target is human RAR-related Orphan Receptor beta (RORb), RORB (gene 6096) (UniProt Q92753). In words: ATG_RORb_TRANS: Attagene TRANS-FACTORIAL HepG2 Assay for human RAR-related Orphan Receptor beta (RORb) (AID 2283010). In outline:
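HepG2 cells were transiently transfected with multiplexed GAL4-UAS reporter units expressing chimeric nuclear receptor–GAL4 proteins, then dosed for 24 h. Reporter mRNA was quantified by RT-PCR with fluorescent labelling and capillary electrophoresis; gain of signal was fitted relative to DMSO.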
Consider `ClC1=C(Cl)[C@]2(Cl)[C@@H]3[C@@H]4C[C@@H]([C@H]5O[C@@H]45)[C@@H]3[C@@]1(Cl)C2(Cl)Cl`, for which the compound was classed as inactive.

`C=CC(=O)NCNC(=O)C=C`: the result was inactive.

Turning to `C[C@]12CCC(=O)C=C1CC[C@@H]1[C@@H]2CC[C@@]2(C)[C@H]1CC[C@]2(C)O`, the compound was called inactive.

As for `CCC(C)(c1ccc(O)cc1)c1ccc(O)cc1`, the result was inactive.

Take `Oc1ccc(C(c2ccc(O)cc2)(C(F)(F)F)C(F)(F)F)cc1`: the compound was classed as inactive.

Consider `O=S(=O)(O)C(F)(F)C(F)(F)C(F)(F)C(F)(F)C(F)(F)C(F)(F)F`, for which the result was inactive.

With `C=CC(N)=O`, the result was inactive.

Consider `CC(C)(O)C(=O)Nc1ccc([N+](=O)[O-])c(C(F)(F)F)c1`, for which the call was inactive.

Take `O=C(NC(=O)c1cc(F)c(F)cc1Cl)Nc1cc(F)ccc1N1CCC(C(=O)O)CC1`: the result was inactive.

For `Nc1ccc(-c2ccc(N)cc2)cc1`, the compound was called inactive.
